Screening results (PubChem BioAssay)
NS1 function inh: inhibitors of influenza NS1 protein function; AID 2326; Potency, µM (doses to about 46.1 µM), without a hit: top-dose activity, positive = more growth; 0.4% of 270,000 active; calls by dose curve; also: actives are rising curves; nearly all actives have a fitted effect of over 50% in size
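Recovery from NS1-induced slow growth read by OD600 in budding yeast switched to galactose assay medium (pH 6.0, -URA) at 1:100 dilution. Compound 23 nl per well; the matching strain lacking NS1 serves as control.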
Vaccinia Venus: inhibitors of vaccinia virus (Venus reporter). Vaccinia virus Venus reporter expression, fluorescence. Potency, µM (doses to about 36.5 µM), for inactives: at the highest dose activity change, negative = inhibition, hits mostly inhibitors. 0.46% of 330,000 active. AID 720580; calls by dose curve; tested in A549 cells; also: % is scaled to controls: 0 for no effect and ±100 for the full control effect; nearly all actives have a fitted effect of over 30% in size
Vaccinia mCherry: vaccinia inhibition (mCherry reporter) | 0.63% of 310,000 active | Potency, µM (top dose mostly 36.5 µM), inactives show top-dose activity change, negative = inhibition, most hits filed as inhibitors | Vaccinia virus mCherry reporter infection, fluorescence; calls by dose curve; tested in A549 cells; also: % is scaled to controls: 0 for no effect and ±100 for the full control effect; nearly all actives have a fitted effect of over 35% in size
Pf growth 48h: P. falciparum growth inhibition at 48 hours (one generation) | Potency, µM (doses to about 28.7 µM), without a hit: top-dose activity change, negative = inhibition, usual class: inhibitors | AID 504832 | P. falciparum luciferase growth in erythrocytes, 48 h | 5.9% of 310,000 active; also: % is scaled to controls: 0 for no effect and ±100 for the full control effect
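Luciferase-expressing P. falciparum in infected erythrocytes (2% hematocrit, 0.1% parasitemia final) in RPMI 1640/0.5% Albumax were exposed to compound for 48 hours at 37 C, 5% CO2; growth read as luminescence.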
Pf growth 96h: P. falciparum growth inhibition at 96 hours; AID 504834; 6.9% of 320,000 active; Potency, µM (top dose mostly 28.7 µM), inactives show top-dose activity change, negative = inhibition, hits mostly inhibitors; P. falciparum luciferase reporter growth, 96 h; also: % is scaled to controls: 0 for no effect and ±100 for the full control effect
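96 h incubation, 37 C, 5% CO2, of luciferase-reporter P. falciparum-infected RBCs (2% hematocrit, 0.05% parasitemia final) with test compounds; endpoint luminescence.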
HCV inh: blocks hepatitis C virus | 3.4% of 340,000 active | AID 651820 | Potency, µM (top dose mostly 41.8 µM), inactives show at the top dose activity change, negative = inhibition, actives largely listed as inhibitors | Huh7.5.1 HCVcc-Cre infection, luciferase reporter, 44 h; also: % is scaled to controls: 0 for no effect and ±100 for the full control effect
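Cells seeded at 1,000/well and cultured 4 h, then compounds added followed by HCVcc-Cre virus (~0.5 moi). After 44 h further culture, luciferase substrate was added, plates held 15 min at room temperature, and luminescence read for 15 sec.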
Active calls of the source: *; i = inactive; u = inconclusive; x = no result shown; [ ] = dose if it differs, or a comment. A selection: hits, their analogues and other compounds. The true share with any hit is near 11%. Unless noted, calls follow the shape of the dose curve; as a rule, active = well fitted inhibition curve with a large enough effect; inconclusive = small, poorly fitted or top-dose-only effect, or another doubt; inactive = no such curve, though single readings can be large or run the other way. Potency is read from the fitted curve at half-maximal effect.

SMILES	NS1 function inh	Vaccinia Venus	Vaccinia mCherry	Pf growth 48h	Pf growth 96h	HCV inh
CC(=O)Nc1ccc(S(=O)(=O)N2CCN(c3ccc(C)c(Cl)c3)CC2)cc1	-8%	u	-20%	x	15%	-16%
Cc1cc(/C=N\NC(=O)COc2cccc3cccnc23)c(C)n1-c1ccc(Br)cc1	15%	x	x	5.9µM*	2.3µM*	u
CC1CCN(c2oc(-c3ccco3)nc2S(=O)(=O)c2ccccc2)CC1	-19%	-5%	-15%	-17%	4.7µM*	-8%
CCOC(=O)N1CCC(NC(=O)CN(C)S(=O)(=O)c2cc3c(cc2Cl)NC(=O)CO3)CC1	2%	-8%	i	x	0%	1%
CN(C)N(C(=O)c1cc(-c2cccs2)nn1-c1ccccc1)C1CCS(=O)(=O)C1 (configuration not stated)	x	x	x	u	5.2µM*	-22%
COc1ccc(S(=O)(=O)N2CCCCCC2)cc1C(=O)Nc1ccc(C)cn1	x	-5%	-19%	u	0%	22%
CN(C)S(=O)(=O)N1CCC(n2nccc2NC(=O)CCCc2ccccc2)CC1	-12%	x	x	u	5.2µM*	1%
CC(Oc1ccc2c3c(c(=O)oc2c1)CCCC3)C(=O)NC1CC(C)(C)NC(C)(C)C1 (configuration not stated)	-3%	x	x	15µM*	9.3µM*	u
CCN(CC)c1cc(C)c2cc(NC(=O)c3ccc(Br)o3)ccc2n1	-18%	x	x	12µM*	63%	u
CCC(C)Oc1cc(-c2ccnc(Nc3cccc(Cl)c3)n2)ccn1 (configuration not stated)	1%	u	u	u	u	12%
COc1ccc(CCNC(=O)C2CCN(Cc3nc(-c4ccccc4C)oc3C)CC2)cc1OC	-2%	x	x	u	15%	7.9µM*
Fc1ccc(C(c2nnnn2C2CCCC2)N2CCc3ccccc32)cc1 (configuration not stated)	-2%	x	x	u	u	-11%
COc1ccc(-c2c(C)nn3c(NC4CCCC4)cc(C)nc23)cc1OC	-13%	x	x	u	u	10µM*
CC(C)(C)c1ccc(CC(=O)N2CCC2(C)C(=O)NCc2cccc3ccccc23)cc1 (configuration not stated)	x	u	-7%	x	x	x
O=C(Nc1ccccc1Cl)NC1(C(=O)N2CCC(O)CC2)CCCCC1	12%	0%	-23%	-9%	30%	6%
O=C(c1ccccc1)N(Cc1ccco1)Cc1cccs1	x	-8%	1%	x	x	x
c1cncc(Nc2nc(-c3cccs3)cs2)c1	-77%	x	x	2%	2.9µM*	3.2µM*
CCc1cc2c(COC(=O)CCNS(=O)(=O)c3cccc(C(F)(F)F)c3)cc(=O)oc2cc1O	x	-18%	i	4.7µM*	u	u
CNC(=O)NNC(=O)c1csc(Cc2c(Cl)sc3ccc(Cl)cc23)n1	-4%	x	x	72%	7%	-13%
Cc1ccc(S(=O)(=O)N2CCN(c3ncnc4c3cnn4-c3ccccc3)CC2)cc1	-9%	0%	-14%	-1%	-9%	16%
O=C(Nc1ccc(Cl)cc1)C1CCC(=O)N1Cc1ccccc1Cl (configuration not stated)	-1%	-13%	x	9.3µM*	4.7µM*	17%
Cc1ccccc1N1CCN(C(=O)c2cc(-c3ccccc3)nc3c2cnn3C(C)C)CC1	x	-14%	i	x	x	x
COCc1cc([C@@H]2C[C@H]3CN(c4ccccc4)C(=O)[C@]34CCCN24)ccc1OC	3%	-16%	-8%	10µM*	u	8%
CCOc1ccc(N(C(=O)CNC(=O)c2cccs2)C(C(=O)NCC2CCCO2)c2ccc(OC)c(OC)c2)cc1 (configuration not stated)	-10%	-16%	-11%	9.3µM*	-5%	-24%
CCC(CC)C(=O)c1c[nH]c(C(=O)NCc2cccnc2)c1	x	-19%	-1%	-10%	59%	-10%
SMILES	NS1 function inh	Vaccinia Venus	Vaccinia mCherry	Pf growth 48h	Pf growth 96h	HCV inh
COc1ccc(C(=O)c2ccc(OC)cc2O)c(O)c1	-48%	-27%	u	u	32%[5.75 µM]	-12%
Cc1nnc2c3ccccc3nc(Nc3cccc(O)c3)n12	x	-13%	-11%	x	x	x
CCOc1ccc(NC(=O)CN(c2ccccc2OCC)S(=O)(=O)c2ccccc2)cc1	x	-15%	-15%	x	x	x
Cc1nc2ccccn2c1C(=O)N/N=C/c1cc(C)n(-c2ccc(Br)cc2)c1C	18%	x	x	u	u	4µM*
O=C(Nc1cccc(S(=O)(=O)N2CCCCC2)c1)c1ccc(N2CCCC2=O)cc1	x	-6%	-10%	u	u	-9%
COc1cc(OC)cc(-c2cc3ncccc3cn2)c1	x	-13%	-11%	35%	36%	11µM*
COc1ccc(CC(=O)Nc2nc3c(s2)CC(C)CC3)cc1 (configuration not stated)	x	-6%	-17%	x	x	x
COc1ccc(Sc2ccc(-c3nc4cnccn4c3NC3CCCCC3)cc2OC)cc1	x	11µM*	u	x	x	-9%
COc1ccc(/C=C2\CCC/C(=C\C=N\N(C)C)C2=O)cc1	x	x	x	-9%	u	u
COc1cc2c(C(=O)NCc3ccccn3)cn(CC(C)C)c(=O)c2cc1OC	u	-29%	-5%	-9%	13µM*	-8%
O=C(Nc1cc(C(F)(F)F)ccc1N1CCOCC1)C1Cc2ccccc2CN1C(=O)c1ccco1 (configuration not stated)	-1%	x	x	u	-2%	-18%
CCOc1ccc(C2CC(=O)n3nc(C45CC6CC(CC(C6)C4)C5)nc3S2)cc1OC (configuration not stated)	10%	0%	-11%	-4%	12µM*	13%
COC(=O)c1cc(C#N)c(NCc2ccc(Cl)cc2Cl)nc1C	-4%	16%	x	6%	38%	8%
C=CCOc1ccc(/C=N/Nc2ccccn2)cc1OC	x	-23%	-23%	158%	202%	14µM*
O=C(CCCN1C(=O)/C(=C/c2ccccc2OC(F)F)SC1=S)Nc1cccnc1	x	u	u	x	x	11µM*
CC(C)(C)NC(=O)NC(=O)CSc1ccc(S(=O)(=O)N2CCOCC2)cn1	x	x	x	-3%	u	7%
CCOC(=O)c1c(-c2ccccc2)csc1NC(=O)CSc1nncs1	0%	u	u	9.3µM*	u	u
O=C1N(CCCN2C(=O)C3(OCCO3)c3ccccc32)c2ccccc2C12OCCO2	-25%	x	x	u	8.3µM*	9%
O=C(COC(=O)c1ccc(O)cc1)Nc1ccc(S(=O)(=O)N2CCOCC2)cc1	x	x	x	x	x	-1%
